What was measured:
Conditions in all cases: Compound Concentration (nM):1000
[1] = tested on: PDGFRB
[2] = tested on: PDPK1
[3] = tested on: T1, PFCDPK1(P.falciparum)
T1 construct: gene CDPK1

[4] = tested on: T2, PFPK5(P.falciparum)
T2 construct: gene MAL13P1.279

[5] = tested on: T3, PFTAIRE2
T3 construct: gene CDK15

[6] = tested on: T4, PFTK1
T4 construct: gene CDK14

[7] = tested on: PHKG1
[8] = tested on: PHKG2
[9] = tested on: PIK3C2B
[10] = tested on: PIK3C2G
[11] = tested on: PIK3CA(C420R)
[12] = tested on: PIK3CA(E542K)
[13] = tested on: PIK3CA(E545A)
[14] = tested on: PIK3CA(E545K)
[15] = tested on: PIK3CA(H1047L)
[16] = tested on: PIK3CA(H1047Y)
[17] = tested on: PIK3CA(I800L)
[18] = tested on: PIK3CA(M1043I)
[19] = tested on: PIK3CA(Q546K)
[20] = tested on: PIK3CA
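Note: KINOMEscan scanMAX binding as percent activity remaining versus control; lower means stronger binding.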

Row | SMILES | Percent Control [1] | Percent Control [2] | Percent Control [3] | Percent Control [4] | Percent Control [5] | Percent Control [6] | Percent Control [7] | Percent Control [8] | Percent Control [9] | Percent Control [10] | Percent Control [11] | Percent Control [12] | Percent Control [13] | Percent Control [14] | Percent Control [15] | Percent Control [16] | Percent Control [17] | Percent Control [18] | Percent Control [19] | Percent Control [20]
1 | CC(C)COC(=O)c1ccc2c(c1)/C(=C/Nc1ccc(S(N)(=O)=O)cc1)C(=O)N2 [GW416981X] | 57% | 55% | 71% | 100% | 75% | 89% | 100% | 54% | 100% | 97% | 100% | 100% | 100% | 100% | 100% | 100% | 100% | 87% | 100% | 100%
2 | COc1cc2ncnc(Nc3ccc4c(cnn4Cc4ccccc4)c3)c2cc1OC.Cl [GW282449A] | 100% | 100% | 57% | 100% | 100% | 100% | 100% | 100% | 100% | 97% | 100% | 100% | 100% | 100% | 100% | 100% | 99% | 100% | 100% | 100%
3 | COc1ccc2[nH]c3c4[nH]c5ccc(OC)cc5c4c4c(c3c2c1)C(=O)NC4=O [GW296115X] | 0.1% | 25% | 29% | 82% | 91% | 85% | 12% | 52% | 94% | 76% | 90% | 92% | 100% | 84% | 74% | 89% | 93% | 95% | 91% | 91%
4 | C/C(Nc1ccc(S(N)(=O)=O)cc1)=C1/C(=O)Nc2ccccc21 [GW335962X] | 59% | 100% | 77% | 91% | 95% | 72% | 94% | 53% | 100% | 90% | 95% | 100% | 100% | 100% | 100% | 85% | 100% | 100% | 100% | 100%
5 | COc1ccccc1-c1cc(/C=C2\C(=O)Nc3ncc(Br)cc32)cc(Br)c1O [GW442130X] | 72% | 89% | 100% | 100% | 100% | 100% | 100% | 100% | 59% | 87% | 78% | 100% | 76% | 100% | 100% | 50% | 100% | 60% | 100% | 83%
6 | CCS(=O)(=O)c1ccc(OC)c(Nc2ncc(-c3cccc(F)c3)o2)c1 [GW621970X] | 5.4% | 100% | 4.1% | 100% | 100% | 95% | 100% | 100% | 100% | 100% | 100% | 100% | 100% | 100% | 100% | 97% | 100% | 93% | 100% | 100%
7 | COc1ccc2c(-c3ccnc(Nc4cccc(OC(F)(F)F)c4)n3)cnn2n1 [GW810372X] | 100% | 100% | 81% | 100% | 100% | 100% | 100% | 100% | 100% | 74% | 86% | 100% | 90% | 97% | 75% | 82% | 91% | 100% | 100% | 100%
8 | Cl.c1ccc(Cc2nc3ccc(Nc4ncnc5ccccc45)cc3[nH]2)cc1 [GR269666A] | 100% | 100% | 83% | 100% | 100% | 100% | 100% | 97% | 100% | 89% | 100% | 100% | 100% | 99% | 100% | 100% | 100% | 100% | 100% | 100%
9 | COc1ccc2cc(-c3c(-c4ccncc4)nc(-c4ccc(S(C)(=O)=O)cc4C)n3C)ccc2c1 [SB-633825] | 70% | 100% | 61% | 77% | 45% | 80% | 100% | 84% | 76% | 81% | 88% | 79% | 84% | 81% | 100% | 91% | 83% | 83% | 91% | 70%
10 | NS(=O)(=O)c1ccc(N/N=C2\C(=O)Nc3ccc(-c4cnco4)cc32)cc1 [GW276655] | 57% | 82% | 93% | 95% | 60% | 94% | 100% | 81% | 86% | 96% | 81% | 89% | 98% | 89% | 94% | 87% | 91% | 87% | 97% | 96%
11 | C[C@@H](Oc1cc(-n2cnc3ccc(OC4CCN(C)CC4)cc32)sc1C(N)=O)c1ccccc1Cl [GSK579289A] | 12% | 100% | 74% | 76% | 74% | 95% | 86% | 81% | 32% | 78% | 60% | 80% | 67% | 78% | 76% | 100% | 78% | 72% | 100% | 65%
12 | CN(C)c1cc2c(Nc3ccc4c(cnn4Cc4ccccc4)c3)ncnc2cn1 [GW282974X] | 98% | 100% | 32% | 94% | 79% | 100% | 91% | 83% | 35% | 89% | 83% | 90% | 95% | 67% | 88% | 70% | 76% | 97% | 85% | 89%
13 | COc1cccc(-c2c[nH]c3c(N/N=C/c4ccncc4)ncnc23)c1 [GW814408X] | 5.5% | 78% | 5.2% | 97% | 78% | 95% | 100% | 100% | 100% | 92% | 100% | 100% | 100% | 100% | 99% | 78% | 100% | 99% | 100% | 95%
14 | NS(=O)(=O)c1ccc(N/N=C2\C(=O)Nc3ccc(C(=O)NCc4ccncc4)cc32)cc1 [GW300657X] | 74% | 65% | 85% | 57% | 49% | 73% | 100% | 70% | 100% | 86% | 90% | 85% | 100% | 75% | 89% | 72% | 85% | 94% | 83% | 100%
15 | NS(=O)(=O)c1ccc(N/N=C2\C(=O)Nc3ccc(C(=O)NCCc4c[nH]cn4)cc32)cc1 [GW300660X] | 100% | 97% | 69% | 78% | 100% | 100% | 100% | 71% | 100% | 86% | 100% | 100% | 100% | 100% | 98% | 100% | 98% | 81% | 100% | 100%
16 | CN1CCN(C(=O)c2ccc(NC(=O)Nc3ccc(N(C)c4ccnc(Nc5ccc(CS(C)(=O)=O)cc5)n4)cc3)cc2)CC1.Cl [GW830263A] | 0% | 68% | 71% | 95% | 100% | 81% | 100% | 100% | 100% | 100% | 100% | 98% | 100% | 97% | 96% | 100% | 98% | 100% | 100% | 98%
17 | CC1=C(C(=O)Nc2ccc3[nH]ncc3c2)C(c2ccc3ccccc3c2)CC(=O)N1 (stereo not shown) [GSK270822A] | 74% | 100% | 66% | 70% | 60% | 64% | 100% | 100% | 92% | 79% | 90% | 83% | 91% | 88% | 97% | 89% | 93% | 74% | 86% | 90%
18 | Nc1ncnc2occ(-c3ccc(NC(=O)Nc4cc(C(F)(F)F)ccc4F)cc3)c12 [GW770249X] | 0% | 57% | 83% | 100% | 46% | 18% | 100% | 100% | 100% | 88% | 100% | 100% | 100% | 100% | 100% | 100% | 100% | 90% | 100% | 100%
19 | Cl.O=C(Nc1ccc(Oc2ccc3[nH]c(NC(=O)c4ccccc4)nc3c2)cc1)Nc1cc(C(F)(F)F)ccc1F [GW709042A] | 1.2% | 100% | 100% | 100% | 100% | 97% | 100% | 100% | 100% | 97% | 81% | 100% | 95% | 100% | 100% | 80% | 100% | 100% | 100% | 100%
20 | Cl.O=C(O[C@H]1CN[C@H](C#Cc2cc3ncnc(Nc4ccc5c(cnn5Cc5ccccc5)c4)c3s2)C1)N1CCOCC1 [GSK200398A] | 100% | 89% | 88% | 100% | 91% | 100% | 96% | 98% | 88% | 84% | 100% | 100% | 100% | 85% | 100% | 100% | 83% | 100% | 98% | 100%
